The record followed here is PubChem BioAssay (EPA / NIEHS).

The nature of experiment [1]: ATG_GLI_CIS: Attagene CIS-FACTORIAL HepG2 Assay for human Zinc Finger Protein GLI1 (AID 2282945). The note with it: HepG2, Attagene cis-factorial reporter mRNA, GLI element; actives raise or lower the signal. Put shortly:
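HepG2 cells transiently transfected with cis-promoter multiplexed reporter units report endogenous transcription factor activity. After 24 h chemical exposure, reporter mRNA was quantified by RT-PCR, 6-FAM labelling, HpaI digestion and capillary electrophoresis, with bidirectional fitting against DMSO.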

Experiment [2] in a line: ATG_M_32_CIS: Attagene CIS-FACTORIAL HepG2 Assay for M32 Transcription Factor (Internal Marker) (AID 2282949).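 Note: background control marker of the multiplexed CIS panel rather than a real target.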 Conditions: HepG2 Attagene cis-factorial M32 reporter, mRNA; actives raise or lower the signal. A digest of the protocol: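 Transient MRTU transfection of HepG2; 24 h compound treatment; TriZol RNA, oligo(dT) RT, reporter PCR, 6-FAM primer extension, HpaI cut, CE. Gain/loss of signal vs DMSO.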

Experiment [3] can be described thus: ATG_M_06_CIS: Attagene CIS-FACTORIAL HepG2 Assay for M06 Transcription Factor (Internal Marker) (AID 2282950). The note with it: HepG2 Attagene CIS-FACTORIAL M06 internal marker reporter; actives raise or lower the signal. Put shortly:
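HepG2 cells transiently transfected with cis-regulated multiple reporter transcription units were exposed to chemical for 24 h; reporter mRNA was quantified by RT-PCR, 6-FAM primer labelling, HpaI digestion and capillary electrophoresis, fitted bidirectionally against DMSO.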

In experiment [4] the target is Hypoxia-inducible factor 1-alpha (Homo sapiens) (UniProt Q16665). Nature of the experiment: ATG_HIF1a_CIS: Attagene CIS-FACTORIAL HepG2 Assay for human Hypoxia Inducible Factor 1 (HIF1A) (AID 2282951). The note with it: HepG2 Attagene cis-factorial HIF1a reporter transcription; actives raise or lower the signal. Put shortly:
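Activity is fitted in both directions relative to DMSO. Reporter transcripts are read by RT-PCR, fluorescent primer extension and capillary electrophoresis after 24 h chemical treatment. The cells are HepG2 carrying transiently transfected cis-element-driven reporter units responding to endogenous factors.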

Experiment [5] concerns the target Hepatocyte nuclear factor 6 (Homo sapiens) (UniProt Q9UBC0). Nature of the experiment: ATG_HNF6_CIS: Attagene CIS-FACTORIAL HepG2 Assay for human Hepatocyte Nuclear Factor 6 (HNF6) (AID 2282952). The note with it: HepG2 Attagene cis-factorial HNF6 reporter transcription; actives raise or lower the signal. A digest of the protocol:
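Endogenous transcription factor activity in human HepG2 liver cells was captured through cis-regulated reporter constructs. After 24 h treatment, reporter mRNA was measured by RT-PCR with capillary electrophoresis, and activity was fitted in both directions relative to DMSO.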

Experiment [6] addresses Heat shock factor protein 1 (Homo sapiens) (UniProt Q00613). Nature of the experiment: ATG_HSE_CIS: Attagene CIS-FACTORIAL HepG2 Assay for human Heat Shock Transcription Factor 1 (HSE) (AID 2282953). The note with it: HepG2 HSE cis-reporter, Attagene RNA transcription; actives raise or lower the signal. Put shortly:
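HepG2 cells transiently transfected with multiple reporter transcription units under cis-regulatory promoter control, measuring endogenous transcription factor activity. After 24 h chemical exposure, reporter mRNA quantified by RT-PCR, fluorescent labelling, HpaI digestion and capillary electrophoresis; bidirectional fit versus DMSO.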

Experiment [7] can be described thus: ATG_MRE_CIS: Attagene CIS-FACTORIAL HepG2 Assay for human Metal Responsive Element (MRE) (AID 2282954). The note with it: HepG2 MRE cis-reporter transcription, Attagene multiplex; actives raise or lower the signal. Put shortly:
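Readout: capillary electrophoresis of 6-FAM-labelled, HpaI-digested RT-PCR reporter products. System: HepG2 cells carrying transient multiplexed cis reporters, dosed 24 h. Analysis: bidirectional fit, DMSO baseline.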

A short description of experiment [8]: ATG_PXRE_CIS: Attagene CIS-FACTORIAL HepG2 Assay for human Pregnane X Receptor Element (PXRE) (AID 2282957). The note with it: HepG2 Attagene CIS-FACTORIAL PXRE reporter, mRNA; actives raise or lower the signal. Put shortly:
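Endogenous transcription factor activity in HepG2 was gauged through induction of reporter mRNA driven by a cis-regulating promoter element, sampled 24 h post-treatment. Activity was fitted in both directions against DMSO negative control.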

Experiment [9] in a line: ATG_PPRE_CIS: Attagene CIS-FACTORIAL HepG2 Assay for human Peroxisome Proliferator-activated Response Element (PPRE) (AID 2282958). Conditions: HepG2 PPRE cis-element reporter, Attagene transcription factor profiling; actives raise or lower the signal. Put shortly:
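Endogenous PPRE-driven transcription is measured in HepG2 cells carrying transfected multi-reporter constructs. Reporter transcripts are quantified by RT-PCR, HpaI digestion and capillary electrophoresis 24 h after dosing. DMSO baseline, bidirectional fit.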

Experiment [10] is described as follows: ATG_Sox_CIS: Attagene CIS-FACTORIAL HepG2 Assay for human SRY-box transcription factor (SOX) (AID 2282960). Conditions: HepG2 Attagene cis-factorial SOX reporter, mRNA; actives raise or lower the signal. A digest of the protocol: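 Reporter transcripts, measured by RT-PCR and capillary electrophoresis of labelled fragments, report endogenous SOX transcription factor activity. Transiently transfected human HepG2 cells receive chemical for 24 h; changes in either direction are fitted relative to DMSO.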

The target in experiment [11] is Transcription factor Sp1 (Homo sapiens) (UniProt P08047). Nature of the experiment: ATG_Sp1_CIS: Attagene CIS-FACTORIAL HepG2 Assay for human Specificity Protein 1 (Sp1) (AID 2282961). The note with it: HepG2 Sp1 cis-reporter transcription, actives raise or lower the signal. A digest of the protocol: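 Read-out is reporter transcript level, measured by RT-PCR and fluorescent capillary electrophoresis after 24 h chemical treatment. System: transiently transfected HepG2 cells reporting endogenous transcription factor activity; gain or loss fitted against DMSO baseline.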
Chain of Transcription factor Sp1 (Homo sapiens) (P08047 whole entry, looked up): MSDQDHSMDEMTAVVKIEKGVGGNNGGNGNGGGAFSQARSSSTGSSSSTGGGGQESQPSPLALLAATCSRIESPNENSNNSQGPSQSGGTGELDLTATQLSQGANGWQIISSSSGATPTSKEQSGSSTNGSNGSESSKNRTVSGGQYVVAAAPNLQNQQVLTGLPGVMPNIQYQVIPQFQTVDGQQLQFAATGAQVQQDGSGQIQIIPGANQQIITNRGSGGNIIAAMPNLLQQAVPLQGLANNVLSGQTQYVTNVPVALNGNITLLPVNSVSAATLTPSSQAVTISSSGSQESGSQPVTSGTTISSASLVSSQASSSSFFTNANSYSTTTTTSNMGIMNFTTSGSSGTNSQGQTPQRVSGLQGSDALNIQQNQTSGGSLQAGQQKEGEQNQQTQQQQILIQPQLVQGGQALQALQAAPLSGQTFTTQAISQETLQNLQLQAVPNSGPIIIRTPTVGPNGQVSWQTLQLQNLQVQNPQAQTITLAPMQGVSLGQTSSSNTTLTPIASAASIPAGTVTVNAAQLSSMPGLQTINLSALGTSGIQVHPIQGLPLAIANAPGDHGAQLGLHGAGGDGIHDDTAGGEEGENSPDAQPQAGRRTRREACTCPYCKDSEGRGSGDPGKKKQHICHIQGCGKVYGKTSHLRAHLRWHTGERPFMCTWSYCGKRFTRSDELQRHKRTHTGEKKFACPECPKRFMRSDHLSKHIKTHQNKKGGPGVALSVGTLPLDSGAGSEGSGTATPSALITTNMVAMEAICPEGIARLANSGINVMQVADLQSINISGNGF

The nature of experiment [12]: ATG_SREBP_CIS: Attagene CIS-FACTORIAL HepG2 Assay for human Sterol Regulatory Element Binding (SREBP) (AID 2282962). The note with it: HepG2 Attagene cis-factorial SREBP reporter, mRNA; actives raise or lower the signal. A digest of the protocol:
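Values derive from bidirectional curve fitting with DMSO as baseline. The underlying measurement is reporter mRNA from cis-element-regulated units in transiently transfected HepG2, quantified by RT-PCR and capillary electrophoresis after 24 h exposure.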

The target in experiment [13] is Signal transducer and activator of transcription 3 (Homo sapiens) (UniProt P40763). The experiment in a line: ATG_STAT3_CIS: Attagene CIS-FACTORIAL HepG2 Assay for human Signal Transducer and Activator of Transcription 3 (STAT3) (AID 2282963). The note with it: HepG2, Attagene cis-factorial STAT3 reporter transcription; actives raise or lower the signal. A digest of the protocol: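 Uses human liver HepG2 transiently carrying cis-regulated reporter transcription units. Following 24 h dosing, reporter mRNA induction was detected by RT-PCR and capillary electrophoresis, analysed bidirectionally versus DMSO.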
Chain of Signal transducer and activator of transcription 3 (Homo sapiens) (P40763 whole entry, looked up): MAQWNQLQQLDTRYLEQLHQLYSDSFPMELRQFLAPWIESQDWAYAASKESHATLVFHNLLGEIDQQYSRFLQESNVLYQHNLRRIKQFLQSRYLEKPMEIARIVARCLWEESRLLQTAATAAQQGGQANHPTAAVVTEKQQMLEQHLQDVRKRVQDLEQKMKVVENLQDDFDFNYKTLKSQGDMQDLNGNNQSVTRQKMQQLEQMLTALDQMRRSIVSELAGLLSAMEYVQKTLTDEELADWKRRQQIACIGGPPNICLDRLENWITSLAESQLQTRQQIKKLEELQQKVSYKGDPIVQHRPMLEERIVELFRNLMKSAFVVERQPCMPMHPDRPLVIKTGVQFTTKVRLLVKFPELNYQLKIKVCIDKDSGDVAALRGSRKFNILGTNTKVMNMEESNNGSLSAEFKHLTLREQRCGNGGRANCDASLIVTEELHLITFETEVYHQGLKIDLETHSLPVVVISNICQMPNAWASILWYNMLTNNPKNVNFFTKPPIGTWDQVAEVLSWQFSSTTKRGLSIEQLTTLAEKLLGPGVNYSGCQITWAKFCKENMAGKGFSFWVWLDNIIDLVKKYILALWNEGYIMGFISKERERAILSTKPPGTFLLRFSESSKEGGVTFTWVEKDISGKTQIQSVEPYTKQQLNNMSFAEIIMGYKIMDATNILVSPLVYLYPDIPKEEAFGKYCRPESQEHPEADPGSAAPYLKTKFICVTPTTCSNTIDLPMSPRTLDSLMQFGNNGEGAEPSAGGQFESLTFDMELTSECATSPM

Experiment [14] in a line: ATG_TA_CIS: Attagene CIS-FACTORIAL HepG2 Assay for human TA Basal Promoter (AID 2282964). Conditions: HepG2 Attagene CIS-factorial TA basal promoter reporter; actives raise or lower the signal. A digest of the protocol:
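HepG2 cells transiently transfected with multiplexed cis-promoter reporter units, dosed 24 h. Reporter mRNA measured by RT-PCR, 6-FAM labelling, HpaI digestion and capillary electrophoresis; bidirectional fit versus DMSO baseline, serving as background control.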

The nature of experiment [15]: ATG_ISRE_CIS: Attagene CIS-FACTORIAL HepG2 Assay for human Interferon Regulatory Factor 1 (IRF1) binding to an Interferon-Stimulated Response Element (ISRE) (AID 2282948). Conditions: HepG2 ISRE cis-reporter (Attagene), mRNA transcription readout; actives raise or lower the signal. A digest of the protocol:
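Signal reflects induction or loss of ISRE-linked reporter mRNA in transiently transfected HepG2 cells after a 24 h treatment, detected by fluorescent RT-PCR fragments on capillary electrophoresis and normalised to DMSO.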

Experiment [16] has as its target Paired box protein Pax-6 (Homo sapiens) (UniProt P26367). Nature of the experiment: ATG_Pax6_CIS: Attagene CIS-FACTORIAL HepG2 Assay for human Paired Box 6 (PAX6) (AID 2282956). Conditions: HepG2 CIS-FACTORIAL PAX6 reporter transcription, RNA readout; actives raise or lower the signal. Put shortly: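 Values derive from bidirectional curve fitting of reporter mRNA signal relative to DMSO. HepG2 cells bearing transfected cis-regulated MRTUs were exposed for 24 h; transcripts were read by RT-PCR and capillary electrophoresis.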

Experiment [17] is described as follows: ATG_RORE_CIS: Attagene CIS-FACTORIAL HepG2 Assay for human RAR-related Orphan Receptor Element (RORE) (AID 2282959). Conditions: HepG2 Attagene cis-factorial RORE reporter, mRNA; actives raise or lower the signal. A digest of the protocol:
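RORE reporter transcripts reflecting endogenous factor activity were read after 24 h compound exposure of transfected HepG2 cells, using reverse transcription, PCR, fluorescent labelling and capillary electrophoresis sizing. Gain or loss fitted against DMSO.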

Experiment [18] can be described thus: ATG_PBREM_CIS: Attagene CIS-FACTORIAL HepG2 Assay for human Phenobarbital-responsive Enhancer Module (PBREM) (AID 2282955). Conditions: HepG2 PBREM cis-reporter, Attagene multiplexed transcription; actives raise or lower the signal. A digest of the protocol: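 Endogenous transcription factor activity was read from reporter transcripts in transiently transfected human HepG2 liver cells after 24 h dosing. RT-PCR products were fluorescently labelled, HpaI-cut and sized by capillary electrophoresis; activity fitted bidirectionally against DMSO baseline.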

Activity calls are given as the source filed them. Rule for the calls: active = hit-call score of the fitted dose curve at least 0.9, where 1 is the maximum; inactive = score below 0.9.

Chain of Hepatocyte nuclear factor 6 (Homo sapiens) (Q9UBC0 whole entry, looked up): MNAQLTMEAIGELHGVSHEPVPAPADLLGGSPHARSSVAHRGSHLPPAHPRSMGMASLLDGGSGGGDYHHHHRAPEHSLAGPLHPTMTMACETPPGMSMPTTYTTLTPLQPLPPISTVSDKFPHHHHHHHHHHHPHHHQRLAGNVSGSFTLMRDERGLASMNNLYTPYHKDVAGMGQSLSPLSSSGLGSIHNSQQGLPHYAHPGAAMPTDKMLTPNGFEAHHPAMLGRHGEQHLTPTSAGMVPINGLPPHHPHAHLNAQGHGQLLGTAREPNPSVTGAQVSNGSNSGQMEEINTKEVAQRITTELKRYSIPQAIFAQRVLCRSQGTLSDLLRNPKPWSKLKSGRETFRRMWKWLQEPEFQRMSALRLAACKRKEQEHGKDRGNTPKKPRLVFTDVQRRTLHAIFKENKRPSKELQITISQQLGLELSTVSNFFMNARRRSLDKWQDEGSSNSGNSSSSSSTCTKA
Chain of Hypoxia-inducible factor 1-alpha (Homo sapiens) (Q16665 whole entry, looked up): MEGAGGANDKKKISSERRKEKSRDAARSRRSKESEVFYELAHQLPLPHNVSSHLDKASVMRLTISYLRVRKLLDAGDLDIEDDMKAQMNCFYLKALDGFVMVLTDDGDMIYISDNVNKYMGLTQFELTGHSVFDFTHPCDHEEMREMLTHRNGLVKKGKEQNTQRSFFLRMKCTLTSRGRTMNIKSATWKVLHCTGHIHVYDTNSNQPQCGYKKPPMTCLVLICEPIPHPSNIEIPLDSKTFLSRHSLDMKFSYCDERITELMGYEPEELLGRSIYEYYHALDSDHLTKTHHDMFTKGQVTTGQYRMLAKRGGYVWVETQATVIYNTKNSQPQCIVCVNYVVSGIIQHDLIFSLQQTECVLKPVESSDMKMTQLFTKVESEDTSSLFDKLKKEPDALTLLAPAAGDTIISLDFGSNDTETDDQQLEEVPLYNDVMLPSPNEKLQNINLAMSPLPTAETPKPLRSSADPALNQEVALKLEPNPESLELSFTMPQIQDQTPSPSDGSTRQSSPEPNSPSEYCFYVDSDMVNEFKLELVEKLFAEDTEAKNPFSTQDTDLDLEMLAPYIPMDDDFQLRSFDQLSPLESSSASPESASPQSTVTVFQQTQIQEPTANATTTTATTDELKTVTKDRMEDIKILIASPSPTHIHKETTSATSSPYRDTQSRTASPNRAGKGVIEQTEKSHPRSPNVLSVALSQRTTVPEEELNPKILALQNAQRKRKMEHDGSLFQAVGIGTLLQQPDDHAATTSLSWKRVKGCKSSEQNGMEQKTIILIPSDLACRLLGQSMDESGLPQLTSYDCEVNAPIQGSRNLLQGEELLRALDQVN
Chain of Heat shock factor protein 1 (Homo sapiens) (Q00613 whole entry, looked up): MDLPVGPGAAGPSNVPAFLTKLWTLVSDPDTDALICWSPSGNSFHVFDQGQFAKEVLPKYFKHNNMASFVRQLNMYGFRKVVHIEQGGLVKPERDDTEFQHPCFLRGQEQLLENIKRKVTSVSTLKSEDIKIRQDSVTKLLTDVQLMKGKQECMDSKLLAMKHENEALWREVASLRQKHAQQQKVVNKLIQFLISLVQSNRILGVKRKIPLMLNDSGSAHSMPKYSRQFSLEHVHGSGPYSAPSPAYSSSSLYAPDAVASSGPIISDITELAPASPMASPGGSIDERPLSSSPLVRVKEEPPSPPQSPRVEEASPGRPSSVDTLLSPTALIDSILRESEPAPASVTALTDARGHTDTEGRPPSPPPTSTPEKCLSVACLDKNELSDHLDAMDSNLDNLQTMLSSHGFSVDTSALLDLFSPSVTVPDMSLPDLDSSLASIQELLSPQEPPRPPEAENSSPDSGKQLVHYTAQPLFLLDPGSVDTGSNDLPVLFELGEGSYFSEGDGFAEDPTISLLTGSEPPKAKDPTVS
Chain of Paired box protein Pax-6 (Homo sapiens) (P26367 whole entry, looked up): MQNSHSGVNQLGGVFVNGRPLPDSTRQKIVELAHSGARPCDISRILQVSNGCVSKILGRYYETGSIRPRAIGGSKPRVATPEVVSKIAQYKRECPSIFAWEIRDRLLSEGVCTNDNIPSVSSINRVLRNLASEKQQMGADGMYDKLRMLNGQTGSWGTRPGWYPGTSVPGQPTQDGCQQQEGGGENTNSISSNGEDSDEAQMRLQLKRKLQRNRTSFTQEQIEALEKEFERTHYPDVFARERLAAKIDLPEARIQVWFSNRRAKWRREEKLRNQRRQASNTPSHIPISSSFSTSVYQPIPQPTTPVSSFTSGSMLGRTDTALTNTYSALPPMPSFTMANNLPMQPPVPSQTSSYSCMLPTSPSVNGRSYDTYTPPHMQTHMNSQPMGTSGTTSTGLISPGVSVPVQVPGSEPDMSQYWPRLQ

With `O=C(O)c1cccc(Cl)n1`, the molecule was called inactive in experiment [1], in [2], in experiment [3], in [4], in experiment [5] and in [6]. Besides, the result in experiment [7], in [8], in [9], in [10], in [11] and in experiment [12] was inactive. The molecule was called inactive in experiment [13] and in [14].

`NS(=O)(=O)c1cc(C(=O)O)c(NCc2ccco2)cc1Cl`: the result in [1], in experiment [15], in [2], in experiment [3], in experiment [4] and in experiment [6] was inactive. Moreover, the outcome in experiment [7], in experiment [16], in experiment [8], in [9], in experiment [17] and in experiment [10] was inactive. Also, the molecule was classed as inactive in [12], in [13] and in experiment [14].

One may read the AC50 as the concentration at which the activity in the assay is half-maximal. Regarding `C=CC(=O)OCCCCCC`, the molecule was classed as inactive in experiment [1], in experiment [15], in [2], in experiment [3], in [5] and in experiment [6]. Further, the molecule was called inactive in experiment [7], in [16], in experiment [10], in experiment [11], in experiment [12] and in experiment [13]. The outcome in experiment [14] was inactive. Further, the AC50 in experiment [8] was 59.6 µM (active).

As for `CCCCCCOc1ccc(O)cc1`, the molecule was classed as inactive in [1], in experiment [2], in experiment [3], in [4], in experiment [5] and in experiment [18]. For the same molecule, the molecule was classed as inactive in experiment [9], in experiment [17], in [10], in experiment [11] and in [13]. For the same molecule, the AC50 was 11.3 µM (active) in [6], 47.7 µM (active) in experiment [7], 5.85 µM (active) in experiment [8] and 39.2 µM (active) in [14].

Take `CCC(C)COC(=O)CC(C)C` (stereo unspecified): the outcome in experiment [1], in experiment [15], in [2], in experiment [3], in [5] and in experiment [6] was inactive. Moreover, the molecule was called inactive in experiment [7], in experiment [18], in experiment [16], in experiment [8], in experiment [9] and in experiment [17]. Moreover, the call in experiment [10], in [11], in experiment [12], in [13] and in experiment [14] was inactive.

In the case of `C=CCCCCCCCCC(=O)OCC`, the molecule was called inactive in experiment [1], in experiment [15], in experiment [2], in experiment [3], in experiment [5] and in [6]. The call in experiment [7], in [18], in [16], in experiment [8], in [17] and in experiment [10] was inactive. The result in [11], in experiment [13] and in [14] was inactive.

Consider `CCCCCCCCCCO[C@@H]1O[C@H](CO)[C@@H](O)[C@H](O)[C@H]1O`, for which the outcome in [1], in [15], in experiment [2], in [3], in experiment [6] and in experiment [7] was inactive. For the same molecule, the result in experiment [18], in experiment [16], in [8], in [9], in experiment [17] and in experiment [10] was inactive. In addition, the outcome in experiment [11], in experiment [12], in [13] and in experiment [14] was inactive.

As to `CC1=CCC(=C(C)C)CC1`, the molecule was classed as inactive in [1], in [15], in experiment [2], in [3], in experiment [5] and in experiment [6]. The molecule was classed as inactive in experiment [7], in [18], in experiment [16], in [10], in experiment [11] and in experiment [12]. In addition, the call in experiment [13] and in experiment [14] was inactive. Also, the AC50 in [8] was 5.48 µM (active).
